Reference: the supplement of paper PMC10981050

test system: MARIMO; test: cell viability relative to vehicle control; higher = less cytotoxic; settings: 10 µM; SRSF2 genotype: SRSF2 wt/wt
How it was run: (§1)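 Each screen used CRISPR-edited mutant and wild-type clones from four leukaemia lines. Compounds were acoustically dispensed at a single 10 µM dose, and CellTiter-Glo luminescence was read after 48 h with the supernatant first removed. Viability was analysed in Genedata Screener and given as percent of the on-plate vehicle control.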

Row | SMILES | cell viability
1 | O=S(=O)(NCCSSCCNS(=O)(=O)c1cc(Cl)ccc1Cl)c1cc(Cl)ccc1Cl | 72.4%
2 | CCN(CC)c1ccc2cc(C(=O)O)c(=O)oc2c1 [7-(Diethylamino)coumarin-3-carboxylic acid] | 108%
3 | CCOC(=O)[C@H](CCc1ccccc1)N[C@@H](C)C(=O)N1[C@H](C(=O)O)C[C@@H]2CCC[C@@H]21 [Ramipril (Altace)] | 92.3%
4 | O=c1oc2c(O)c(O)cc3c(=O)oc4c(O)c(O)cc1c4c23 [Ellagic acid] | 105%
5 | OCC1OC(OC2OC(CO)C(O)C(O)C2O)C(O)C(O)C1O [D-(+)-Trehalose Anhydrous] | 99.1%
6 | O=c1[nH]cnc2[nH]ncc12 [Allopurinol Sodium (Aloprim)] | 93.1%
7 | Cc1cc(C2CCCCC2)n(O)c(=O)c1 [Ciclopirox (Penlac)] | 21.8%
8 | CC(=O)CCc1ccccc1 [Benzylacetone] | 92.5%
9 | Clc1ccc(C(Cn2ccnc2)OCc2c(Cl)cccc2Cl)c(Cl)c1 (stereo not drawn) [Isoconazole nitrate (Travogen)] | 73.2%
10 | COc1c(O)c(C)cc2c1C(=O)c1c(O)cccc1C2=O [Obtusifolin] | 105%
11 | NCCOCCOCCNC(=O)Cc1ccc(Nc2nc(NCc3ccc(F)cc3)nc(NCC3CCCCC3)n2)cc1 [AP-III-a4 (ENOblock)] | 97.1%
12 | CC(=O)OC(CC(C)C1=C2CC(O)C3C4(C)CCC(=O)C(C)(C)C4CCC3(C)C2(C)CC1)C1OC1(C)C (stereo not drawn) [Alisol B Acetate] | 55.6%
13 | O=C(c1cccc(Cl)c1F)N1CCN(Cc2cccc(Nc3nccs3)n2)CC1 | 91.5%
14 | O=C(/C=C/n1cnc(-c2cc(C(F)(F)F)cc(C(F)(F)F)c2)n1)N1CC(F)(F)C1 | 36.6%
15 | CC(=O)Cc1cc(=O)c2c(C)cc(O)c([C@@H]3O[C@H](CO)[C@@H](O)[C@H](O)[C@H]3O)c2o1 [Aloesin] | 104%
16 | CCOC(=O)c1c(C)n(C)c2ccc(O)cc12 [Mecarbinate] | 104%
17 | CC(/C=C/C=C(\C)C(=O)O[C@@H]1O[C@H](CO)[C@@H](O)[C@H](O)[C@H]1O)=C\C=C\C=C(C)\C=C\C=C(/C)C(=O)O[C@@H]1O[C@H](CO[C@@H]2O[C@H](CO)[C@@H](O)[C@H](O)[C@H]2O)[C@@H](O)[C@H](O)[C@H]1O [Crocin II] | 110%
18 | Cc1c(C)c(NCC(=O)N(C)C2CCN(Cc3ccc(C(N)=O)cc3)CC2)c(C)c(C)c1N | 102%
19 | C[C@@H]1C[C@H]2[C@@H]3CCC4=CC(=O)C=C[C@]4(C)[C@@]3(Cl)[C@@H](O)C[C@]2(C)[C@@]1(OC(=O)c1ccco1)C(=O)CCl [Mometasone furoate] | 103%
20 | N=C(N)c1ccc(OCCCCCOc2ccc(C(=N)N)cc2)cc1 [Pentamidine isethionate] | 62.8%
21 | CC(=O)OC/C=C(/C)CCC=C(C)C [Neryl acetate] | 102%
22 | CN1CCN(CCCN2c3ccccc3Sc3ccc(C(F)(F)F)cc32)CC1 [Trifluoperazine 2HCl] | 50.8%
23 | COc1ccc2[nH]cc(CCNC(C)=O)c2c1 [Melatonin] | 101%
24 | Clc1cccc(-c2nnnn2Cc2cccnc2)c1Cl | 101%
25 | C[C@@]12C[C@H](c3ccoc3)O[C@@]13C[C@H](OC3=O)[C@H]1[C@H]2C[C@@H]2C[C@H]1C(=O)O2 [Diosbulbin B] | 108%
26 | COc1c(O[C@@H]2O[C@H](CO)[C@@H](O)[C@H](O)[C@H]2O)cc2occ(-c3ccc(O)cc3)c(=O)c2c1O [Tectoridin] | 95.3%
27 | COc1ccc(C2CNC(=O)C2)cc1OC1CCCC1 (stereo not drawn) [S-(+)-Rolipram] | 110%
28 | O=C(O)[C@]1(Cc2cccc(Nc3nccs3)n2)CC[C@@H](Oc2cccc(Cl)c2F)CC1 | 68.2%

test system: MOLM14; test: as above; settings: 10 µM; SRSF2 genotype: SRSF2 P95H/wt
How it was run: as §1

Row | SMILES | cell viability
29 | O=C(O)c1ccc(C=C2SC(=S)N(c3cccc(C(F)(F)F)c3)C2=O)cc1 | 90.2%
30 | Cc1cn([C@H]2C[C@H](O)[C@@H](CO)O2)c(=O)[nH]c1=O [Thymidine] | 92.5%
31 | C[C@]12CC[C@@H]3c4ccc(OC(=O)c5ccccc5)cc4CC[C@H]3[C@@H]1CC[C@@H]2O [Estradiol Benzoate] | 82.6%
32 | O=C(O)c1ccc(Cl)cc1O [4-Chloro-2-hydroxybenzoic acid] | 101%
33 | C[C@H]1O[C@@H](Oc2c(-c3cc(O)c(O)c(O)c3)oc3cc(O)cc(O)c3c2=O)[C@@H](O)[C@@H](O)[C@@H]1O [Myricitrin (Myricitrine)] | 104%
34 | OC[C@H]1O[C@H](OCC2O[C@@H](O)[C@H](O)[C@@H](O)[C@@H]2O)[C@H](O)[C@@H](O)[C@H]1O (stereo partly drawn) [Melibiose] | 101%
35 | CO[C@@]12[C@H](COC(N)=O)C3=C(C(=O)C(C)=C(N)C3=O)N1C[C@@H]1N[C@@H]12 [Mitomycin C] | 0.73%
36 | CN1C(C(=O)Nc2ccccn2)=C(O)c2ccccc2S1(=O)=O [Piroxicam (Feldene)] | 97.6%
37 | NC(=O)c1cn(Cc2c(F)cccc2F)nn1 [Rufinamide (Banzel)] | 107%
38 | O=c1c(-c2ccc(O[C@@H]3O[C@H](CO)[C@@H](O)[C@H](O)[C@H]3O)cc2)coc2cc(O)cc(O)c12 [Sophoricoside] | 100%
39 | CCOc1cc([C@@H](CS(C)(=O)=O)N2C(=O)c3cccc(NC(C)=O)c3C2=O)ccc1OC | 98%
40 | Cc1cc2c(C(=O)NCC(C)c3ccccc3)c(O)c(O)cc2c(O)c1-c1c(C)cc2c(C(=O)NCC(C)c3ccccc3)c(O)c(O)cc2c1O (stereo not drawn) [Sabutoclax] | 22.8%
41 | O=S(=O)(NCCSSCCNS(=O)(=O)c1cc(Cl)ccc1Cl)c1cc(Cl)ccc1Cl | 53.8%
42 | CCN(CC)c1ccc2cc(C(=O)O)c(=O)oc2c1 [7-(Diethylamino)coumarin-3-carboxylic acid] | 98%
43 | CCOC(=O)[C@H](CCc1ccccc1)N[C@@H](C)C(=O)N1[C@H](C(=O)O)C[C@@H]2CCC[C@@H]21 [Ramipril (Altace)] | 88.2%
44 | O=c1oc2c(O)c(O)cc3c(=O)oc4c(O)c(O)cc1c4c23 [Ellagic acid] | 106%
45 | OCC1OC(OC2OC(CO)C(O)C(O)C2O)C(O)C(O)C1O [D-(+)-Trehalose Anhydrous] | 107%
46 | O=c1[nH]cnc2[nH]ncc12 [Allopurinol Sodium (Aloprim)] | 86.6%
47 | Cc1cc(C2CCCCC2)n(O)c(=O)c1 [Ciclopirox (Penlac)] | 7.11%
48 | CC(=O)CCc1ccccc1 [Benzylacetone] | 106%

Row | SMILES | cell viability
49 | Clc1ccc(C(Cn2ccnc2)OCc2c(Cl)cccc2Cl)c(Cl)c1 (stereo not drawn) [Isoconazole nitrate (Travogen)] | 77.6%
50 | COc1c(O)c(C)cc2c1C(=O)c1c(O)cccc1C2=O [Obtusifolin] | 111%
51 | NCCOCCOCCNC(=O)Cc1ccc(Nc2nc(NCc3ccc(F)cc3)nc(NCC3CCCCC3)n2)cc1 [AP-III-a4 (ENOblock)] | 16%
52 | CC(=O)OC(CC(C)C1=C2CC(O)C3C4(C)CCC(=O)C(C)(C)C4CCC3(C)C2(C)CC1)C1OC1(C)C (stereo not drawn) [Alisol B Acetate] | 72.8%
53 | O=C(c1cccc(Cl)c1F)N1CCN(Cc2cccc(Nc3nccs3)n2)CC1 | 54.9%
54 | O=C(/C=C/n1cnc(-c2cc(C(F)(F)F)cc(C(F)(F)F)c2)n1)N1CC(F)(F)C1 | 2.44%
55 | CC(=O)Cc1cc(=O)c2c(C)cc(O)c([C@@H]3O[C@H](CO)[C@@H](O)[C@H](O)[C@H]3O)c2o1 [Aloesin] | 109%
56 | CCOC(=O)c1c(C)n(C)c2ccc(O)cc12 [Mecarbinate] | 116%
57 | CC(/C=C/C=C(\C)C(=O)O[C@@H]1O[C@H](CO)[C@@H](O)[C@H](O)[C@H]1O)=C\C=C\C=C(C)\C=C\C=C(/C)C(=O)O[C@@H]1O[C@H](CO[C@@H]2O[C@H](CO)[C@@H](O)[C@H](O)[C@H]2O)[C@@H](O)[C@H](O)[C@H]1O [Crocin II] | 87.5%
58 | Cc1c(C)c(NCC(=O)N(C)C2CCN(Cc3ccc(C(N)=O)cc3)CC2)c(C)c(C)c1N | 87.1%
59 | C[C@@H]1C[C@H]2[C@@H]3CCC4=CC(=O)C=C[C@]4(C)[C@@]3(Cl)[C@@H](O)C[C@]2(C)[C@@]1(OC(=O)c1ccco1)C(=O)CCl [Mometasone furoate] | 82.7%
60 | N=C(N)c1ccc(OCCCCCOc2ccc(C(=N)N)cc2)cc1 [Pentamidine isethionate] | 72%
61 | CC(=O)OC/C=C(/C)CCC=C(C)C [Neryl acetate] | 112%
62 | CN1CCN(CCCN2c3ccccc3Sc3ccc(C(F)(F)F)cc32)CC1 [Trifluoperazine 2HCl] | 45.9%
63 | COc1ccc2[nH]cc(CCNC(C)=O)c2c1 [Melatonin] | 103%
64 | Clc1cccc(-c2nnnn2Cc2cccnc2)c1Cl | 101%
65 | C[C@@]12C[C@H](c3ccoc3)O[C@@]13C[C@H](OC3=O)[C@H]1[C@H]2C[C@@H]2C[C@H]1C(=O)O2 [Diosbulbin B] | 108%
66 | COc1c(O[C@@H]2O[C@H](CO)[C@@H](O)[C@H](O)[C@H]2O)cc2occ(-c3ccc(O)cc3)c(=O)c2c1O [Tectoridin] | 91.8%
67 | COc1ccc(C2CNC(=O)C2)cc1OC1CCCC1 (stereo not drawn) [S-(+)-Rolipram] | 99.8%
68 | O=C(O)[C@]1(Cc2cccc(Nc3nccs3)n2)CC[C@@H](Oc2cccc(Cl)c2F)CC1 | 27.7%
